Beta apoptosis – blocks beta cell apoptosis; INS-1E cytokine-induced death, ATP luminescence, 48 h; percent of positive-control rescue, neutral wells zero; protection from apoptosis, % (test concentration not listed); actives 0.8% (n = 300,000); AID 435005;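 active means Every replicate reaches about 75%, or at least half do and their mean reaches it too, limit read from the data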;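 further: 0% = cytokine-treated negative control wells and 100% = positive control rescue; higher means more ATP so stronger rescue from cytokine killing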
Mdm2 MdmX PPI – inhibitors of human Mdm2/MdmX interaction. AID 485346. actives 3% (n = 330,000). O15151+Q00987. SaOS-2 split-luciferase Mdm2/MdmX complementation, luminescence. inhibition, % at 8 µM;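 active means inhibition of at least 50% at 8 µM in the primary screen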
Target sequence (O15151 whole entry, looked up): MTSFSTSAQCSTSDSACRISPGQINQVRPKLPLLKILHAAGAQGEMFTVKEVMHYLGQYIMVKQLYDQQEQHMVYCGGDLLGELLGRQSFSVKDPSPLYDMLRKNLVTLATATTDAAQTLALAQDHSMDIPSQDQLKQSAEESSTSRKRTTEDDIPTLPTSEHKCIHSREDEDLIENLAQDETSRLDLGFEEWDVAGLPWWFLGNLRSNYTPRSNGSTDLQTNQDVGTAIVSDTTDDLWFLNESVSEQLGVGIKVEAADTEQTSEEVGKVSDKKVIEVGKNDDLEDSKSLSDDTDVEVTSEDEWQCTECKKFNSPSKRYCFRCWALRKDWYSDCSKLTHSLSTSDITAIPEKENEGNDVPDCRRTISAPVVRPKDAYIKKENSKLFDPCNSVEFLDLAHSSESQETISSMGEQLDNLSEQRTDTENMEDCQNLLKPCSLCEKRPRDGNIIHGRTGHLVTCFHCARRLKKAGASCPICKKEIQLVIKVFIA
Target sequence (Q00987 whole entry, looked up): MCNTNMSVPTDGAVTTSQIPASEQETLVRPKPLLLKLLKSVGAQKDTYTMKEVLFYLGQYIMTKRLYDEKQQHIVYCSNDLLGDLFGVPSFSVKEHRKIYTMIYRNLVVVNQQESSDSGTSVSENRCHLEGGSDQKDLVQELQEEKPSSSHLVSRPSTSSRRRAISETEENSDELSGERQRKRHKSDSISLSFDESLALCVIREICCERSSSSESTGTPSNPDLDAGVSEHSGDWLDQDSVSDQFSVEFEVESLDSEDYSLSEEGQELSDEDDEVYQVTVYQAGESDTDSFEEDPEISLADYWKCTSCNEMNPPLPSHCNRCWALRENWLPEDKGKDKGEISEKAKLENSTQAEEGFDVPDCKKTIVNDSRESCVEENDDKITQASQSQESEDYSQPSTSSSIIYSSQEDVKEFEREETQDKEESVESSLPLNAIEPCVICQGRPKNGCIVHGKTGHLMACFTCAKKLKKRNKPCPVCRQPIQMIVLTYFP
GRIN3A LBD mod – NR3A (human) ligand-binding domain modulation | NR3A LBD differential scanning fluorimetry, Tm shift; 0% = protein alone, 100% = glycine-bound protein | Tm shift relative to glycine control, % at 25 µM | actives 2.5% (n = 340,000) | AID 1259313;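 active means melting temperature shift of at least 10% of the positive control shift, at one fixed dose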
CSC inhib – blocks cancer stem cells; cancer stem cell-like cells viability, luminescence; actives 1.1% (n = 300,000); inhibition, % at 7.5 µM; AID 2717; in the data active means inhibition above about 75%; tested in HMLE shEcad cells
Gli-Sufu antag – Gli-Sufu pathway antagonism. Sufu-KO-LIGHT fibroblasts, Gli luciferase reporter luminescence. inhibition, % at 5 µM. actives 0.74% (n = 340,000). AID 588413;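 active means inhibition above about 55%, limit read from the data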;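 further: 0% = DMSO-treated cells and 100% = wells with medium but no cells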
MPTP inh – inhibitors of mitochondrial permeability transition pore; isolated mouse mitochondria, Ca2+ swelling absorbance, 30 min; inhibition, % at 10 µM; actives 1.4% (n = 360,000); AID 602449;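 active means inhibition of 50% or more, scaled per plate between neutral and stimulator controls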;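 further: 0% = DMSO wells given calcium and 100% = 1 mM EGTA wells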
Mdm2-MdmX conf – confirmation of human Mdm2/MdmX interaction inhibitors; Mdm2-MdmX binding, luminescent assay; shares compounds with Mdm2 MdmX PPI; actives 55% (n = 10,000); inhibition, % at 8 µM; in the data active means inhibition above about 40%
Full FLuc ctr – full-length luciferase inhibition in Mdm2/MdmX counter-screen; shares compounds with Mdm2 MdmX PPI; SaOS-2 full-length luciferase counterscreen, luminescence; inhibition, % at 8 µM; actives 77% (n = 6,200);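 active means mean inhibition at 8 µM reaching about 37%, which flags the compound as non-specific, limit read from the data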;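 further: p53-null SaOS-2 cells with luciferase driven by a doxycycline-inducible promoter; compound on cells about two nights before reading with doxycycline added after day one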
Starred values were filed as active, the others as inactive; ? = inconclusive; . = no result shown. Most compounds without a hit are left out; they make up all but 6.6% or so of the library.

SMILES	Beta apoptosis	Mdm2 MdmX PPI	GRIN3A LBD mod	CSC inhib	Gli-Sufu antag	MPTP inh	Mdm2-MdmX conf	Full FLuc ctr
CCC1CCCCN1CCCNC(=O)c1ccc(/C=C2/Sc3ccccc3NC2=O)cc1 (centres undefined)	28.9	85.9*	0.3	-2.4	-5.7	1.0	39.8	55.2*
Cc1cc(=O)oc2cc(OCc3cc4c(cc3Cl)OCO4)ccc12	8.3	89.1*	0.8	-12.9	-29.6	1.4	-17.6	.
COc1cc2c(c(OC)c1OC)-c1ccc(OC)c(=O)cc1[C@@H](NC(C)=O)CC2	38.1	73.3*	-0.5	49.0	51.8	0.0	40.8*	97.7*
CCOC(=O)c1[nH]c(C)c(C(=O)OCC(=O)NC(=O)NC(C)(C)C)c1C	-7.6	11.6	-1.9	-0.6	-4.8	2.6	.	.
Cc1cc(C)c(C)c(S(=O)(=O)N2CCN(C(=O)c3ccccn3)CC2)c1C	.	2.9	-2.2	.	3.6	0.2	.	.
Fc1c(F)c(F)c(/C=N/NC(=S)Nc2cccnc2)c(F)c1F	33.4	51.4*	-2.0	12.2	11.0	-0.6	33.9	74.0*
CC(=O)c1ccc(N2CCN(C(=O)/C=C/c3ccc4ccccc4n3)CC2)cc1	-2.6	68.6*	-1.4	27.0	29.8	-0.9	51.9*	66.3*
C=C1C(=O)O[C@H]2[C@H]1[C@@H](O)CC(=C)[C@@H]1CC(=O)[C@@H](C)[C@H]21	-24.5	60.8*	-1.0	33.6	-14.3	0.3	15.1	.
Cc1coc(NC(=O)CSc2nc(-c3ccncc3)cc(C(F)(F)F)c2C#N)n1	4.5	52.4*	-0.8	-22.6	12.1	-0.1	8.6	.
Cc1ccc(NC(=O)Cn2c(O)c(N=NC(N)=S)c3ccccc32)cc1	19.1	51.2*	-2.0	10.0	6.8	-0.2	32.1	64.8*
CC(C)C(NC(=O)Cc1ccccc1)C(=O)N1CCN(c2cccc(Cl)c2)CC1 (centres undefined)	14.3	28.4	-4.1	.	10.3	3.6	.	.
COc1cc2nc(SCc3ccc(F)cc3)n(Cc3cccs3)c(=N)c2cc1OC	18.3	41.9	2.3	0.0	10.9	7.5	.	.
COc1ccc(-c2sc3ccccc3c2/C=C/c2ccc(OC)c(OC)c2)cc1	3.4	11.7	0.5	.	-27.9	0.3	.	.
O=C(Nc1cccc(-c2cccc(Cl)c2)c1)C1CCN(Cc2ccccn2)CC1	-7.8	37.4	0.7	-4.1	0.9	-0.7	.	.
Cc1cc(NC(=O)c2csc([C@@H]3O[C@H](CO)[C@H](O)[C@H](O)[C@H]3O)n2)n(C)n1	.	.	.	.	.	-0.4	.	.
CN(C)CCCNc1c2ccccc2nc2ccccc12	108.7*	100.3*	.	130.8*	-22.8	-0.6	99.7*	51.5*
CC1(C)N=C(N)N=C(N)N1c1ccc(Oc2ccc(Cl)cc2)c(Cl)c1	2.2	67.1*	-0.6	89.3*	64.9*	-0.9	50.0*	87.8*
C=CC[C@@H](CC(=O)N[C@H](CO)Cc1ccccc1)C(=O)N[C@@H](COC(=O)[C@@H](CC=C)Cc1ccc(F)cc1)Cc1ccccc1	60.3	70.3*	-2.8	4.1	-2.2	1.5	15.6	.
O=S(=O)(Nc1nccs1)c1ccc(Cl)cc1	-1.3	-26.4	-1.3	-5.1	1.2	-0.1	.	.
CC(C)C(Cl)=NOC(=O)Nc1ccc(F)cc1	.	.	0.3	.	-15.1	-0.3	.	.
CCS(=O)(=O)c1ncc(Cl)c(C(=O)Nc2ccccc2OC)n1	84.2*	95.6*	0.8	55.1	5.7	0.0	99.7*	44.7*
CN(C)S(=O)(=O)N1CCN(C(=O)c2ccc3c(c2)OCO3)CC1	-15.4	15.9	-0.9	-7.5	24.1	-1.1	.	.
CCCC(=O)Nc1ccc(C(=O)Nc2cc(C(F)(F)F)ccc2Cl)cc1	3.8	5.2	-0.6	.	6.4	-4.8	.	.
Cc1onc(C(=O)N2CCN(C(c3ccccc3)c3ccccc3)CC2)c1[N+](=O)[O-]	-2.6	71.4*	-0.6	15.8	3.1	-0.7	88.3*	51.9*
Cc1cc(N/N=C/c2ccccc2O)nc(N2CCOCC2)n1	-7.1	25.9	-7.6	1.0	-16.6	1.9	.	.
SMILES	Beta apoptosis	Mdm2 MdmX PPI	GRIN3A LBD mod	CSC inhib	Gli-Sufu antag	MPTP inh	Mdm2-MdmX conf	Full FLuc ctr
N#CC(C#N)=c1ccc2c(c1)N1C3=C(CCCC3)CC3CCCCC31N=2 (centres undefined)	26.0	66.8*	-4.6	19.4	28.4	12.4	45.9*	38.2*
CC(C)(C)c1cc(Cl)c(O)c(NC(=S)NC(=O)c2cccnc2)c1	23.9	57.3*	2.5	26.3	4.2	1.1	52.6*	35.2
COc1ccc(/C=N/Nc2ncnc3c2[nH]c2ccc(C)cc23)c(OC)c1OC	54.2	77.0*	-2.5	1.8	5.7	11.1	52.9*	10.3
CSc1nnc(-c2ccc(C(F)(F)F)nc2C)o1	2.3	-4.4	-0.2	-1.2	3.4	0.6	.	.
CCc1nc2c(OCCC3CCCCC3)cccn2c1N(C=O)Cc1ccc(OC)cc1	.	.	.	.	.	0.4	.	.
OC[C@@H]1CN(Cc2ccccc2)C[C@H](n2cnc3c(N4CCOCC4)ncnc32)O1	.	.	.	.	.	-1.7	.	.
CCOCCCn1c(SCC(=O)Nc2cc(C(C)(C)C)nn2-c2ccccc2)nc2ccccc2c1=O	4.8	53.7*	1.3	7.1	-6.7	-0.6	7.5	.
CN(CCOc1ccc(Cl)cc1)C(=O)CN1C(=O)NC2(CCCC2)C1=O	-8.2	8.9	1.0	-13.7	-6.3	-0.2	.	.
COc1ccc(OC)c(Nc2cc(C)nc3ccc(C)cc23)c1	6.4	68.4*	2.4	43.8	0.0	7.0	58.1*	47.7*
Cc1cc(C)c2c(c1)/C(=C/C(=O)c1ccc(Br)s1)C(=O)N2	-6.1	96.2*	-1.7	?	3.3	-2.2	41.4*	87.5*
CCOC(=O)c1c(NC(=O)Cn2nc([N+](=O)[O-])c(Br)c2C)sc2c1CCC(C)C2 (centres undefined)	7.2	58.1*	-0.8	18.2	13.7	-0.5	8.8	.
CCOC(=O)c1c(-c2ccccc2)csc1NC(=O)CSc1nc(C)cc(C)n1	-5.9	17.1	-0.2	22.9	13.2	11.8	.	.
Cc1ccc2c(c1)nnn2C1CCN(S(=O)(=O)c2ccc3ccccc3c2)CC1	13.5	27.9	1.9	5.8	8.5	-0.3	.	.
CC/C(=N/Nc1ccccc1)c1cnnc(-c2ccccc2)n1	31.3	42.2	3.4	15.6	17.4	38.6	.	.
C=CCn1c(CNc2ccc(C)cc2)nnc1SCC(=O)N/N=C/c1ccc(O)cc1O	1.1	57.1*	-11.1	105.7*	4.8	0.9	56.4*	35.6

Screening data: PubChem, several laboratories
